# Laboratory results: article PMC5540273 (PLoS ONE, 2017)
# How the values were obtained:
# Conditions in all cases: concentration: 1 μM,replicates: in singlicate; n = 1
# [1] = system: CSNK1G1
# [2] = system: CSNK1G2
# [3] = system: CSNK1G3
# [4] = system: CSNK2A1
# [5] = system: CSNK2A2
# [6] = system: T1, CTK
# T1 construct: gene MATK
# [7] = system: DAPK1
# [8] = system: DAPK2
# [9] = system: DAPK3
# [10] = system: T2, DCAMKL1
# T2 construct: gene DCLK1
# [11] = system: T3, DCAMKL2
# T3 construct: gene DCLK2
# [12] = system: T4, DCAMKL3
# T4 construct: gene DCLK3
# [13] = system: DDR1
# [14] = system: DDR2
# [15] = system: T5, DLK
# T5 construct: gene MAP3K12
# [16] = system: T6, DMPK2
# T6 construct: gene CDC42BPG
# [17] = system: DMPK
# [18] = system: T7, DRAK1
# T7 construct: gene STK17A
# [19] = system: T8, DRAK2
# T8 construct: gene STK17B
# [20] = system: DYRK1A
# 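Also: KINOMEscan kinase panel screen.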
SMILES,%Inh [1],%Inh [2],%Inh [3],%Inh [4],%Inh [5],%Inh [6],%Inh [7],%Inh [8],%Inh [9],%Inh [10],%Inh [11],%Inh [12],%Inh [13],%Inh [14],%Inh [15],%Inh [16],%Inh [17],%Inh [18],%Inh [19],%Inh [20]
O=C(NCCCN1CCOC1=O)c1cnc(NCc2cc(Cl)ccc2Cl)nc1NC1CCCC1,0%,3%,0%,16%,23%,0%,3%,7%,12%,28%,1%,18%,0%,11%,37%,0%,0%,0%,0%,0%
Cc1occc1-c1nc(N)c(OC[C@@H](N)Cc2c[nH]c3ccccc23)cc1-c1cc2c(C)n[nH]c2cn1 [GSK1660450],79%,74%,83%,76%,48%,11%,64%,69%,59%,24%,19%,56%,10%,0%,13%,86%,99.1%,0%,0%,100%
Cl.Oc1cc(-c2nc(-c3ccccc3)[nH]c2-c2ccncc2)ccc1Cl [SB-386023],0%,0%,16%,11%,30%,38%,0%,0%,0%,34%,0%,0%,92.7%,83%,0%,0%,0%,0%,0%,0%
CCN(CC)CCCCNc1ncc2cc(-c3c(Cl)cccc3Cl)c(NC(=O)NC(C)(C)C)nc2n1,10%,0%,0%,1%,12%,15%,0%,0%,0%,11%,0%,14%,99.7%,100%,86%,0%,4%,0%,5%,0%
Cc1ccc2c(-c3ccncc3)c(-c3ccc(F)cc3)nn2c1.Cl [GW461484],30%,27%,27%,0%,0%,0%,0%,7%,5%,0%,0%,0%,76%,80%,29%,77%,11%,0%,0%,0%
CCn1c(-c2nonc2N)nc2c(C#CC(C)(C)O)nc(OCCN)cc21.Cl.Cl [GSK902056],0%,0%,12%,0%,46%,0%,0%,0%,21%,0%,0%,40%,–,5%,0%,0%,0%,0%,0%,25%
C=CC(=O)Nc1cc2c(Nc3ccc(F)c(Cl)c3)ncnc2cc1OCCCN1CCOCC1 [GW781483],0%,1%,99.8%,27%,16%,4%,0%,0%,0%,15%,1%,10%,71%,44%,0%,6%,20%,2%,5%,11%
Cc1cc2cn[nH]c2cc1-c1cccc2c(N)c(C(N)=O)nnc12,12%,13%,12%,19%,5%,80%,9%,3%,32%,71%,37%,98.8%,0%,0%,98.8%,7%,0%,47%,27%,13%
CN(C)CC(O)COc1ccc(Nc2nccc(-c3cnn4nc(N5CCOCC5)ccc34)n2)cc1 (stereo not shown) [GW767488],16%,50%,10%,97.1%,98.7%,1%,59%,46%,68%,72%,61%,64%,0%,0%,61%,17%,20%,99.7%,93.1%,73%
C[C@@H]1CCN(C(=O)CC#N)C[C@@H]1N(C)c1ncnc2[nH]ccc12,15%,0%,0%,0%,0%,0%,10%,0%,4%,0%,14%,99.1%,0%,0%,0%,0%,24%,11%,5%,0%
C[C@@H](Oc1cc(-c2cnn(C3CCNCC3)c2)cnc1N)c1c(Cl)ccc(F)c1Cl,8%,0%,0%,18%,0%,13%,10%,1%,15%,88%,79%,22%,59%,44%,94.6%,0%,22%,0%,0%,12%
C[C@H]1Oc2cc(cnc2N)-c2c(nn(C)c2C#N)CN(C)C(=O)c2ccc(F)cc21,0%,27%,10%,0%,0%,0%,0%,83%,16%,88%,91.8%,15%,–,3%,2%,0%,0%,2%,0%,0%
Cc1ccc(-n2nc(C(C)(C)C)cc2NC(=O)Nc2ccc(OCCN3CCOCC3)c3ccccc23)cc1 [GW839464],1%,0%,19%,0%,4%,0%,4%,1%,20%,21%,0%,34%,–,–,7%,40%,4%,0%,11%,0%
CNC(=O)c1ccccc1Sc1ccc2c(/C=C/c3ccccn3)n[nH]c2c1,0%,18%,0%,0%,0%,8%,0%,0%,0%,31%,14%,76%,18%,14%,41%,6%,0%,76%,0%,0%
CN(C)CCOc1ccc(-c2cc(-c3c[nH]nc3-c3ccccn3)ccn2)cc1 [GW835314],14%,9%,65%,0%,3%,48%,13%,0%,0%,0%,1%,1%,0%,0%,8%,0%,0%,18%,9%,1%
Cc1cc(C(=O)Nc2ccc(Oc3ccc4nc(NC(=O)C5CC5)cn4n3)cc2)nn1-c1ccccc1,6%,0%,0%,0%,0%,0%,0%,0%,10%,12%,2%,20%,–,100%,12%,0%,0%,0%,0%,0%
Nc1nc(Nc2ccccc2)cc(-c2ccc3c(N)n[nH]c3c2)n1 [GSK2225749],2%,0%,13%,34%,24%,0%,34%,49%,62%,12%,0%,61%,0%,26%,3%,0%,0%,99.5%,97.2%,48%
NC(=O)c1cc(-c2ccccc2)cc2c(C3CCNCC3)c[nH]c12 [GSK301362],3%,0%,19%,31%,20%,4%,23%,9%,40%,14%,2%,53%,–,0%,23%,8%,30%,0%,0%,28%
Cl.Cl.NC[C@H](CC1CCCCC1)NC(=O)c1cc(Br)c(-c2ccnc3[nH]ccc23)s1 [GSK1581427],6%,26%,40%,55%,0%,0%,71%,12%,19%,16%,14%,0%,0%,0%,0%,98.3%,91.7%,14%,0%,55%
Cl.Cl.NC[C@H](Cc1ccc(C(F)(F)F)cc1)NC(=O)c1cc(Br)c(-c2ccnc3[nH]ccc23)s1 [GSK1487252],0%,8%,24%,0%,14%,0%,0%,0%,6%,17%,0%,75%,8%,0%,8%,64%,0%,18%,0%,35%
Cc1n[nH]c2ccc(-c3cc(OC[C@@H](N)Cc4ccccc4)cnc3-c3ccoc3)cc12.O=C(O)C(F)(F)F.O=C(O)C(F)(F)F [GSK507358],71%,90.6%,91.7%,10%,8%,0%,0%,0%,13%,0%,0%,0%,0%,0%,15%,50%,92.8%,0%,0%,29%
CCN(CC)CCOc1ccc(Nc2ncc3cc(-c4c(Cl)cccc4Cl)c(=O)n(C)c3n2)cc1 [SB-601273],38%,0%,12%,6%,9%,27%,12%,0%,10%,24%,41%,0%,100%,100%,96.4%,95.4%,24%,43%,21%,0%
O=C(NCCNc1ccnc(NCc2ccc(F)cc2)n1)c1cc2ccccc2s1 [GSK1379944],32%,98.8%,9%,0%,66%,0%,0%,0%,81%,1%,0%,4%,–,0%,0%,0%,0%,0%,0%,30%
Cl.Cl.Nc1nc(-c2ccc3c(N)n[nH]c3c2)cc(N2CCCC(NC(=O)c3ccccc3)C2)n1 (stereo not shown) [GSK2286775],0%,0%,21%,0%,6%,6%,28%,0%,13%,15%,0%,0%,26%,0%,1%,1%,0%,75%,0%,9%
COc1ccc(C[C@@H](CN)NC(=O)c2cc(Br)c(-c3ccnc4[nH]ccc34)s2)cc1.Cl.Cl [GSK1389063],33%,79%,73%,57%,64%,2%,26%,13%,18%,64%,38%,86%,2%,26%,10%,99.4%,28%,44%,0%,97.6%
CC(C)N1C(=O)Cc2cc(Nc3ncc(C(F)(F)F)c(NCc4cccc(S(C)(=O)=O)c4)n3)ccc21,0%,19%,0%,55%,82%,64%,22%,20%,20%,30%,0%,34%,–,0%,0%,0%,0%,74%,82%,2%
CC(C)Nc1cc(-c2ccc3c(N)n[nH]c3c2)nc(N)n1 [GSK2221681],0%,2%,19%,13%,28%,0%,30%,42%,51%,7%,20%,51%,0%,0%,28%,0%,0%,99%,0%,50%
